Measured values published in PubChem BioAssay (NCATS).
Inconclusive results are not listed. Calls of active or inactive are those of the source. Unless noted, calls come from the whole dose curve; as a rule, active = well fitted curve in the direction sought with a large enough effect; inconclusive = small, poorly fitted or top-dose-only effect, or another doubt; inactive = no such curve, though single readings can be large; an effect the other way counts as inactive or inconclusive.

Tests used:
[1] = AP1 Signaling Pathway (AID 357; active = well fitted curve in either direction with a large enough effect, not every such curve was filed as active;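 note: ME-180 reporter cells stimulated with EGF at its EC50 level; % is set by controls: 0 for no effect and ±100 for the full control effect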); settings: ME-180 AP-1-bla reporter, EGF-induced, beta-lactamase ratio, 5 h
Method in brief: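 Titration-series screen for positive or negative modulators of EC50 EGF-induced signaling in ME-180 cells carrying an AP-1-driven beta-lactamase reporter. After 5 hours at 37 degrees Celsius, CCF4 460nm/530nm emission ratio gave %Activity; AC50 values derived.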

[2] = NFAT Signaling Pathway (AID 444; active = well fitted curve in either direction with a large enough effect, not every such curve was filed as active;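 note: carbachol stimulus at about its EC50 of 1 µM final; % is set by controls: 0 for no effect and ±100 for the full control effect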); settings: Jurkat NFAT-bla M1, carbachol, beta-lactamase ratio, 5 h
Method in brief: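 Jurkat cells carrying an NFAT-driven β-lactamase reporter and co-transfected muscarinic M1 receptor were treated with compound plus carbachol (1 uM final, an EC50 level) for 5 h at 37 °C. CCF4 loading followed for 1 h at RT; 460/530 nm ratio gave %activity.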

[3] = Stat Signaling Pathway (AID 446; active = well fitted curve in either direction with a large enough effect, not every such curve was filed as active;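 note: ME-180 cervical cancer cells given 40 pM IL-6 alongside compound; SIE-controlled beta-lactamase reporter measured as 460/530 nm FRET emission ratio; % is set by controls: 0 for no effect and ±100 for the full control effect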); settings: ME-180 SIE beta-lactamase reporter, IL-6 stimulated, 5 h
Method in brief: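 Screening format detects activators and inhibitors alike: ME-180 SIE-bla cells stimulated at 40 pM IL-6 for 5 hrs with compound, then dual-emission beta-lactamase read at 405 nm excitation.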

[4] = biological target: Glucocorticoid receptor (Homo sapiens) (UniProt P04150); assay: GR-GFP Redistribution (AID 450;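 active = compounds whose dose series gives a full or clear partial fitted curve of increased nuclear translocation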; note: potency is the fitted concentration of half-maximal effect); settings: U2OS GR-GFP nuclear translocation, laser cytometry, 2 h
[5] = biological target: Glucocorticoid receptor (Homo sapiens) (UniProt P04150); assay: GR-EFC Redistribution (AID 451; calls by dose curve; note: potency is the fitted concentration of half-maximal effect); settings: CHO-K1 GR-EFC translocation, beta-gal luminescence, 2 h
Method in brief: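 CHO-K1 cells stably expressing nuclear-localized β-gal enzyme acceptor and GR fused C-terminally to the enzyme donor fragment; ligand-driven nuclear translocation restores β-gal by complementation. Compounds titrated up to 46 uM final, 2 h at 37 °C; luminescence read.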

[6] = biological target: Mitogen-activated protein kinase 10 (Mus musculus) (UniProt Q61831); assay: JNK3 AlphaScreen Assay (AID 530; active = well fitted curve in either direction with a large enough effect, not every such curve was filed as active;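 note: kinase came from lysate of stimulated human HepG2 cells; signal reports phosphorylation of biotinylated GST-cJun 1-79 at Ser73 with 10 µM ATP; % is set by controls: 0 for no effect and ±100 for the full control effect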)
Method in brief: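 JNK3 came from HepG2 lysates pre-activated with IL-1beta and TNF-alpha and phosphorylated biotinylated GST-cJun (1-79) at 10 uM ATP, pH 7.6, room temperature. Compounds were titrated. AlphaScreen signal used anti-phospho-cJun (Ser73) antibody.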

[7] = biological target: 3',5'-cyclic-AMP phosphodiesterase 4B (Homo sapiens) (UniProt Q07343); assay: qHTS Assay for Inhibitors of PDE-IV (AID 607; active = well fitted activation curve with a large enough effect in the main read-out, with a control signal flat, not every such curve was filed as active; note: % of control where 0% means no effect)
Method in brief: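 The readout is membrane depolarisation from a cAMP-sensing CNG channel, detected with a potential dye at ex 535/em 590. Cells were HEK293-derived (endogenous PDE-IV) at 1000 cells/well, titrated up to 22.9 uM final.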

[8] = biological target: DNA dC->dU-editing enzyme APOBEC-3G (Homo sapiens) (UniProt Q9HC16); assay: qHTS for inhibitors of Vif-A3G interactions: Validation (AID 588379); note: potency is the fitted concentration of half-maximal effect; for activity change, negative = inhibition: 0% is about no effect
Method in brief: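 HeLa cells stably expressing Vif and A3G-eYFP, 700 cells/well, incubated overnight at 37 deg C, then exposed to compound overnight at 37 deg C. Inhibition of Vif-mediated degradation read as increased yellow fluorescence (Ex 488/Em 500-530) by laser-scanning cytometry.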

[9] = biological target: Luciferin 4-monooxygenase (Photinus pyralis) (UniProt P08659); assay: Biochemical firefly luciferase enzyme assay for NPC (AID 624030);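 note: purified P. pyralis luciferase at 10 nM with luciferin and ATP substrate; 0% = DMSO and -100% = full luciferase inhibition by PTC124 control; nearly all actives have a fitted effect of over 70% in size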
Method in brief: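 Counter-screen for direct inhibition of the luciferase enzyme by approved-drug library compounds, run at 10 nM enzyme in 50 mM Tris acetate (final). Luminescence was read within 5 min of enzyme-buffer addition and normalized to PTC124 versus DMSO (0%).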

[10] = test system: Zika virus NS2B-NS3 protease; assay: Primary screen GU AMC qHTS for Zika virus inhibitors (AID 1347154); note: nearly all actives have a fitted effect of over 70% in size; note: potency is the fitted concentration of half-maximal effect;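 for activity change, negative = inhibition: 0% = no-inhibitor control and -100% = no-enzyme control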
Method in brief: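 Unlinked Zika NS2B hydrophilic domain/NS3 protease domain noncovalent complex (25 nM final) in 10 mM Tris-HCl pH 8.0, 0.01% Tween 20, with AMC peptide substrate. Fluorescence (ex 340, em 450 nm) change over 15 min, room temperature; percent inhibition fitted to 4-parameter Hill equation.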

[11] = Primary qHTS for small molecule stabilizers of the endoplasmic reticulum resident proteome: Secreted ER Calcium Modulated Protein (SERCaMP) assay (AID 1508630); note: % is set by controls: 0 for no effect and ±100 for the full control effect
Method in brief: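 GLuc-SERCaMP-expressing SH-SY5Y cells, pretreated 16 h with compound, are challenged with thapsigargin to empty ER calcium stores; after 4 h, coelenterazine is added directly to the medium and luminescence is imaged.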

[12] = biological target: Cytochrome P450 1A2 (Homo sapiens) (UniProt P05177); assay: p450-cyp1a2 (AID 410; calls by dose curve; note: potency is the fitted concentration of half-maximal effect;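 for activity change, negative = inhibition: -100% = full effect of reference inhibitor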)
Method in brief: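 Inhibition was calculated relative to 57 uM furafylline (full inhibition). The reaction used human CYP1A2 at 20nM with Luciferin-ME at its Km, 100uM, driven by an NADPH-regenerating system for 60 min at room temperature.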

[13] = biological target: Cytochrome P450 2C9 (Homo sapiens) (UniProt P11712); assay: qHTS Assay for Inhibitors and Substrates of Cytochrome P450 2C9 (AID 883); note: nearly all actives have a fitted effect of over 60% in size; note: potency is the fitted concentration of half-maximal effect
Method in brief: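 Human CYP2C9 (10nM) hydroxylated Luciferin-H (100uM, at its KM) to luciferin in 25mM KPO4. Compound was preincubated 10 min at 37C, then NADPH regeneration started a 60 min reaction at 37C. Luminescence was read after detection reagent, normalized to 57uM sulphaphenazole.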

[14] = biological target: Ubiquitin carboxyl-terminal hydrolase 1 (Homo sapiens) (UniProt O94782); assay: Inhibitors of USP1/UAF1: Pilot qHTS (AID 504865);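 note: rhodamine fluorescence freed from ubiquitin-rhodamine substrate followed over time; top concentration of the series differs between compounds; % is set by controls: 0 for no effect and ±100 for the full control effect; nearly all actives have a fitted effect of over 35% in size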
Method in brief: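 USP1/UAF1 complex at 1 nM preincubated 15 min at room temperature with compound, then Ub-Rho substrate added at 150 nM final. Fluorescence (480/540 nm) read kinetically in 50 mM HEPES pH 7.8, 0.5 mM EDTA, 1 mM TCEP, 0.1 mg/ml BSA, 0.01% Tween-20.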

[15] = biological target: Lysosomal acid glucosylceramidase (Homo sapiens) (UniProt P04062); assay: Glucocerebrosidase-p2 (AID 348; in the data active = potency below about 10 µM; note: potency is the fitted concentration of half-maximal effect); settings: purified GBA, blue fluorogenic substrate, 40 min
Method in brief: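 Compounds titrated from 0.6 nM upwards against 0.2 nM enzyme in pH 5.9 citric acid/KH2PO4, taurocholate, tween-20; blue fluorogenic substrate 80 uM, 40 min room temperature, stopped and read Ex 365/Em 440 for AC50.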

[16] = biological target: Cytochrome P450 3A4 (Homo sapiens) (UniProt P08684); assay: qHTS Assay for Activators of Cytochrome P450 3A4 (AID 885); note: nearly all actives have a fitted effect of over 65% in size
Method in brief: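 Steps: enzyme/substrate mix dispensed; compound added, 10 min RT; NADPH regeneration solution added, 60 min RT; luciferin detection buffer stops reaction; 20 min later luminescence measured.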

[17] = biological target: Cytochrome P450 2C19 (Homo sapiens) (UniProt P33261); assay: qHTS Assay for Inhibitors and Substrates of Cytochrome P450 2C19 (AID 899); note: nearly all actives have a fitted effect of over 60% in size; note: potency is the fitted concentration of half-maximal effect
Method in brief: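 Human CYP2C19 (5nM) with Luciferin-H EGE at 10uM (its KM) in 50mM KPO4 was preincubated with compound for 10 min at 37C. NADPH regeneration started a 60 min 37C reaction. Luciferin was read by luminescence, normalized to 57uM ketoconazole.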

[18] = biological target: Cytochrome P450 2D6 (Homo sapiens) (UniProt P10635); assay: qHTS Assay for Inhibitors and Substrates of Cytochrome P450 2D6 (AID 891); note: potency is the fitted concentration of half-maximal effect; nearly all actives have a fitted effect of over 60% in size
Method in brief: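 Human CYP2D6 (5 nM) with 30 uM Luciferin-ME EGE (at Km) in 100 mM KPO4, compound preincubated 10 min, then NADPH regeneration system for 60 min at room temperature. Luciferin read by luminescence; normalized to 1.43 uM quinidine.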

Chain of Ubiquitin carboxyl-terminal hydrolase 1 (Homo sapiens) (O94782 whole entry, looked up): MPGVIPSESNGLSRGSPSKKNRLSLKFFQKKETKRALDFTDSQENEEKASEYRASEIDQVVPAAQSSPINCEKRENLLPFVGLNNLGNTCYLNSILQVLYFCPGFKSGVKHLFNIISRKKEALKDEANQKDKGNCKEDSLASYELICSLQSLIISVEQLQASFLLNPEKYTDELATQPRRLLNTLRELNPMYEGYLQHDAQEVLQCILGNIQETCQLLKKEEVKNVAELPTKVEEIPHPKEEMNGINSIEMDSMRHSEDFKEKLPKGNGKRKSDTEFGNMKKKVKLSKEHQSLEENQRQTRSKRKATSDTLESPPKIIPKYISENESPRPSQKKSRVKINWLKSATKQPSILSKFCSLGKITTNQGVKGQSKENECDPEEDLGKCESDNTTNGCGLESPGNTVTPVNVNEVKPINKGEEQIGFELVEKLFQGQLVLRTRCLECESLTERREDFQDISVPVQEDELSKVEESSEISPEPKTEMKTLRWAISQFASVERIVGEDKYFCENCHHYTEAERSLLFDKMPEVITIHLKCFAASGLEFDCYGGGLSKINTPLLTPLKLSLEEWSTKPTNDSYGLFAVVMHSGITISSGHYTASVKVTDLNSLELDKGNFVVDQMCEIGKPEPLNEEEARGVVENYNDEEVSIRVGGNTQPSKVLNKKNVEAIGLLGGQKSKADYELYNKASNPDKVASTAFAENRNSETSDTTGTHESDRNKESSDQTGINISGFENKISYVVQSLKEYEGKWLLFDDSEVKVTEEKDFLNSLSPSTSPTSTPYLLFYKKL
Chain of Cytochrome P450 3A4 (Homo sapiens) (P08684 whole entry, looked up): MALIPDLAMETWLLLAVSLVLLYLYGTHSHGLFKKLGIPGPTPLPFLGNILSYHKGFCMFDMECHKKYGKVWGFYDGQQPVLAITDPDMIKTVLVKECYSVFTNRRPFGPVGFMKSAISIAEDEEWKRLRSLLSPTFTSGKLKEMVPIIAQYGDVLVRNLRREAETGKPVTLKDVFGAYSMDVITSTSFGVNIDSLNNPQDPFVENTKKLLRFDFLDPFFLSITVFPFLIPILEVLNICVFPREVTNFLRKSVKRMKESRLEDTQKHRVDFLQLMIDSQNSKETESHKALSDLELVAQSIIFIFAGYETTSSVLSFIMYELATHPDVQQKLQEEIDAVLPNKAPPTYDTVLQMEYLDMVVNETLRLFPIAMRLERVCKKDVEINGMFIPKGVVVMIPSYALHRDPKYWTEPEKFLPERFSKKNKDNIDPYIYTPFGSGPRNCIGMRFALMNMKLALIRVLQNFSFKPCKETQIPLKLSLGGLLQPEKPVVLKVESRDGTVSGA
Chain of Glucocorticoid receptor (Homo sapiens) (P04150 whole entry, looked up, the tested form may be a part): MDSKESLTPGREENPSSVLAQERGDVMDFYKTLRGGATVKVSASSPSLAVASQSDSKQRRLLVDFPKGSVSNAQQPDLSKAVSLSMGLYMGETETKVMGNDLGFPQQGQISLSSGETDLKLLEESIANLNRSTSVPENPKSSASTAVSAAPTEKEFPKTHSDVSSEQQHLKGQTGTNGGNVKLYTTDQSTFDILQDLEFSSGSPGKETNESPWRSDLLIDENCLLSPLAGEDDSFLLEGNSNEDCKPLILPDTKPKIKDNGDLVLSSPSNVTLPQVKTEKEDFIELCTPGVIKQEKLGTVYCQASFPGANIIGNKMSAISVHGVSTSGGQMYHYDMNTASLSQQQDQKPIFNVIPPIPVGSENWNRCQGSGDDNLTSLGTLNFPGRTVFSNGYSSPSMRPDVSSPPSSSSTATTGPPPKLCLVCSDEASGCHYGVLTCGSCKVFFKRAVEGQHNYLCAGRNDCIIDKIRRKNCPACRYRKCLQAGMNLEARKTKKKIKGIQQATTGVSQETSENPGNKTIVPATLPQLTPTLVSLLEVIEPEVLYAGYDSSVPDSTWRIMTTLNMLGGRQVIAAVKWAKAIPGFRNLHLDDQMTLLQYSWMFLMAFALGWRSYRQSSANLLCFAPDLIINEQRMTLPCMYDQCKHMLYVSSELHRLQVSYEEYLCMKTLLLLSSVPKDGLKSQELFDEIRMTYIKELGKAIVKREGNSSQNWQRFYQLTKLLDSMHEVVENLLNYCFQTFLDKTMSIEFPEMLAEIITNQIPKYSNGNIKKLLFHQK
Chain of DNA dC->dU-editing enzyme APOBEC-3G (Homo sapiens) (Q9HC16 whole entry, looked up): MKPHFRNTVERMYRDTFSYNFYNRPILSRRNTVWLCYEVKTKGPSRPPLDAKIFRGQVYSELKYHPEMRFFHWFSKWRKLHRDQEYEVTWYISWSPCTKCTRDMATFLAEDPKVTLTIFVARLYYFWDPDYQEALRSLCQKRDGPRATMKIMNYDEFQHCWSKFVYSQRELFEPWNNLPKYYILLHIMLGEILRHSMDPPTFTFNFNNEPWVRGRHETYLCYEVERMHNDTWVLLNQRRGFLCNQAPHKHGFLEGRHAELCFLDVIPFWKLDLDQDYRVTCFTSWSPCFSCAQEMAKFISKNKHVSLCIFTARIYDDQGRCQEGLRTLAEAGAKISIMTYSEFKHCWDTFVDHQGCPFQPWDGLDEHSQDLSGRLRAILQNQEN
Chain of Cytochrome P450 1A2 (Homo sapiens) (P05177 whole entry, looked up): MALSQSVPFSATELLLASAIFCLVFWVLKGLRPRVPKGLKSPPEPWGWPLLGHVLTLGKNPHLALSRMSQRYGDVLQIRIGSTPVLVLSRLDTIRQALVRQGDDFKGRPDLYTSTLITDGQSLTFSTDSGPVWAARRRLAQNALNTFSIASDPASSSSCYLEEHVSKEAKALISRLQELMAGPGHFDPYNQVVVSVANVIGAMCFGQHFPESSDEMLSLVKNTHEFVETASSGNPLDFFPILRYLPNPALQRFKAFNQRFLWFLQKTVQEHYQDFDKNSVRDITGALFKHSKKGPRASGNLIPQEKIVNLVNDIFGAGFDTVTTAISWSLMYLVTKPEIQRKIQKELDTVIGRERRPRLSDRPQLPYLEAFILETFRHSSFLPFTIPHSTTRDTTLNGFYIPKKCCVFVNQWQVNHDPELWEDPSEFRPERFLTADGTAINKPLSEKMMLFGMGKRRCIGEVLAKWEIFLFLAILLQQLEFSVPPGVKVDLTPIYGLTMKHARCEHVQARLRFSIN
Chain of Cytochrome P450 2C9 (Homo sapiens) (P11712 whole entry, looked up): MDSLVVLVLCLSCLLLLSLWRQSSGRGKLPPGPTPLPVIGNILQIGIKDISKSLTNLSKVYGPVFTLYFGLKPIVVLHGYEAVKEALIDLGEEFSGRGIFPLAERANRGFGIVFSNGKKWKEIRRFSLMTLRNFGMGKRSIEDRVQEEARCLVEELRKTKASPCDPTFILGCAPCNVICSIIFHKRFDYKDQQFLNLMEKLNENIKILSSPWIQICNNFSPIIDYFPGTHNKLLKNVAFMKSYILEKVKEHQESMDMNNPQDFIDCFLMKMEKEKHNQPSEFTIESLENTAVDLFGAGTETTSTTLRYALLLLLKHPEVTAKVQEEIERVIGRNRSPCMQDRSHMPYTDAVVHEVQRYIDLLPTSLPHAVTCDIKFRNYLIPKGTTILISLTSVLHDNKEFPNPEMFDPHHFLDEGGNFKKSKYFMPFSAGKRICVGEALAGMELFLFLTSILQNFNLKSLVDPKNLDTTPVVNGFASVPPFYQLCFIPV
Chain of 3',5'-cyclic-AMP phosphodiesterase 4B (Homo sapiens) (Q07343 whole entry, looked up): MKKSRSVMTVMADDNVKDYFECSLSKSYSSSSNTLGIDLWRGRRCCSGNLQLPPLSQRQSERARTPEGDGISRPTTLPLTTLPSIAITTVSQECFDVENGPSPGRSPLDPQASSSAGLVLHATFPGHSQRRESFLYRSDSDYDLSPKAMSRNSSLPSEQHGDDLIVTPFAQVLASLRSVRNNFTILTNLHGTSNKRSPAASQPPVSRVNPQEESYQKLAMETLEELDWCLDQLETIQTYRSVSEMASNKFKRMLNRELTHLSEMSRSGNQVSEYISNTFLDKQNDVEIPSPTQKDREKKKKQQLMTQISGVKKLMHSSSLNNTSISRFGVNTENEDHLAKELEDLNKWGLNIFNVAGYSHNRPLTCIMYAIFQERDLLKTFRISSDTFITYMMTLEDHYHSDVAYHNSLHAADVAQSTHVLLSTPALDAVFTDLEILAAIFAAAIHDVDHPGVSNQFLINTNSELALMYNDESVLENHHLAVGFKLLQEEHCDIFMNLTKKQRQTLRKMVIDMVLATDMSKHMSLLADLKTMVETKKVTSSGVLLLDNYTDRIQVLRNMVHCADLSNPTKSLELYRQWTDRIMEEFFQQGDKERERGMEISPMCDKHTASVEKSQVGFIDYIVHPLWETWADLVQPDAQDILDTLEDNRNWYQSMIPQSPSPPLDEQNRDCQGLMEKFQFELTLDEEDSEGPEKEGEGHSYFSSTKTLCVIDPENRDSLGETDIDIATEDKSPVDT
Chain of Cytochrome P450 2C19 (Homo sapiens) (P33261 whole entry, looked up): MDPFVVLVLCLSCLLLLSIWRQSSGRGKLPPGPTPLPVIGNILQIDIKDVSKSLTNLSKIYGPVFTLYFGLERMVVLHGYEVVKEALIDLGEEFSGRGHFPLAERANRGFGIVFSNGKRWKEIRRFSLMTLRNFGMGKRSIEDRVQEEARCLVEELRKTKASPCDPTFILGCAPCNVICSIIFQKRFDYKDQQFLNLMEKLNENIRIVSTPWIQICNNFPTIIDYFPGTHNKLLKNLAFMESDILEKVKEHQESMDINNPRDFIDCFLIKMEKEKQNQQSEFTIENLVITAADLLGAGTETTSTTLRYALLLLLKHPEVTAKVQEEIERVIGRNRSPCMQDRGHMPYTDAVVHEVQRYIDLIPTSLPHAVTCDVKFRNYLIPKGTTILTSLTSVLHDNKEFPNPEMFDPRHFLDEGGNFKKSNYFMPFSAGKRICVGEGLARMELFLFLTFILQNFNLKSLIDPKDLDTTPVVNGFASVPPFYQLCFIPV

OCc1cc([C@@H](O)CNCCCCCCOCCCCc2ccccc2)ccc1O
inactive: activity change, negative = inhibition ([1]; at 38 µM (top of the series)) 9.46% | activity change, negative = inhibition ([2]; at 38 µM (top of the series)) -1.3% | activity, negative = inhibition ([3]; at 38 µM (top of the series)) -26.7% | Potency [4] > 46 µM | Potency [5] > 46 µM | Potency [6] | Potency [7] | Potency [8] | Potency [9] | Potency [10] | Potency [11]

COC(=O)/C=C\c1cc(O)ccc1O
inactive: Potency [4] > 46 µM | Potency [5] > 46 µM | Potency [6] | Potency [7] | Potency [14] | Potency [10] | Potency [11]
active: Potency [12] 3.98 µM | Potency [13] 7.94 µM | Potency [8] 18.8 µM

CCCCC[C@H](O)/C=C/[C@@H]1[C@@H](CCCCCCC(=O)O)[C@@H](O)C[C@H]1O
inactive: activity change, negative = inhibition ([1]; at 17.2 µM (top of the series)) 8.11% | activity, negative = inhibition ([3]; at 17.2 µM (top of the series)) 2.03% | Potency [4] > 20.6 µM | activity change, negative = inhibition [10] 8.46% [at 6.83 µM] | activity change, negative = inhibition [11] -7.27% [at 3.88 µM]

CCn1c(=O)[nH]c2ccccc21
active: Potency [12] 31.6 µM
inactive: Potency [4] > 46 µM | Potency [5] > 46 µM | Potency [6] | Potency [7] | Potency [14] | Potency [8] | Potency [10] | Potency [11]

NCCC[C@@H](N)C(=O)O
inactive: Potency [15] > 11.4 µM | activity change, negative = inhibition ([1]; at 7.69 µM (top of the series)) -2% | activity change, negative = inhibition ([2]; at 7.69 µM (top of the series)) -0.481% | activity, negative = inhibition ([3]; at 7.69 µM (top of the series)) 1.44% | activity change, negative = inhibition [6] 6.02% [at 11.4 µM] | Potency [7] | Potency [10] | Potency [11]

CCCCOC(=O)c1cc2c(cn1)[nH]c1ccccc12
inactive: Potency [4] > 46 µM | Potency [5] > 46 µM | Potency [6] | Potency [16] | Potency [8] | Potency [10] | Potency [11]
active: Potency [12] 0.158 µM | Potency [13] 7.94 µM | Potency [17] 5.01 µM

O=C(N/N=C\c1ccccc1O)c1ccccc1O
active: Potency [12] 0.794 µM | Potency [18] 7.94 µM
inactive: Potency [4] > 46 µM | Potency [5] > 46 µM | Potency [7] | Potency [13] | Potency [16] | Potency [17] | Potency [14] | Potency [10] | Potency [11]

CC1(C)CC(=O)C([C@H]2C3=C(CC(C)(C)CC3=O)Oc3ccccc32)C(=O)C1
inactive: Potency [12] | Potency [4] > 46 µM | Potency [5] > 46 µM | Potency [6] | Potency [7] | Potency [16] | Potency [14] | Potency [8] | Potency [10] | Potency [11]

N[C@@H](Cc1cc(-c2ccc(Cl)cc2Cl)cc(CP(=O)(O)O)c1O)C(=O)O
active: Potency [12] 20 µM | Potency [10] 23.8 µM
inactive: Potency [4] > 46 µM | Potency [5] > 46 µM | Potency [6] | Potency [7] | Potency [8] | Potency [11]
